The supplement of paper PMC12494721
Structures can show the parent of a compound that is named as a salt.

Assays:
Conditions in all cases: incubation time: 27 h, anaerobic, 37 °C;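 for the amine columns active = adjusted P below 0.05 in both replicates with a change the same way and a mean fold change under 0.8 or over 1.25; inactive = the rest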
[1] = tested on: Clostridium sporogenes DSM 1664; assay: growth (OD595) fold change vs plate DMSO controls (fold change (ratio)); higher = more growth
Method in brief: (§1)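 Anaerobic 27 h, 37 °C mGAM 96-well cultures were shaken, then read for absorbance at 595 nm. Values were blank-subtracted and corrected for compound background using 20 µM compound solutions in water. A calibration factor of 5 converted them to OD. Growth is the fold change versus the median of plate DMSO controls. Fold changes above 1.5 were set to NA, and values are the mean of 2 biological replicates.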

Escherichia coli IAI1 [2] = assay: as above
Method in brief: as §1

[3] = tested on: Klebsiella aerogenes DSM 30053; assay: as above
Method in brief: as §1

[4] = tested on: Ruminococcus gnavus DSM 108212; assay: as above
Method in brief: as §1

[5] = tested on: Klebsiella aerogenes DSM 30053; assay: fold change of Histamine concentration vs plate DMSO controls (fold change (ratio)); higher = more amine produced, active = hit call of the paper (significant change in both replicates, either direction)
Method in brief: (§2)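 Extracts of whole anaerobic mGAM cultures were analysed for amines by LC–triple-quadrupole MS with dynamic MRM and external calibration curves, with drift corrected within batch. Four gut strains were grown at 37 °C for 27 h in 80 µL wells with compounds at 20 µM final, sweeteners at 50 µM final. Each value expresses fold change over plate DMSO controls. The average of 2 biological replicates is shown.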

[6] = tested on: Clostridium sporogenes DSM 1664; assay: fold change of Tryptamine concentration vs plate DMSO controls (fold change (ratio)); higher = more amine produced, active = hit call of the paper (significant change in both replicates, either direction)
Method in brief: as §2

[7] = tested on: Ruminococcus gnavus DSM 108212; assay: as above
Method in brief: as §2

Escherichia coli IAI1 [8] = assay: fold change of Putrescine concentration vs plate DMSO controls (fold change (ratio)); higher = more amine produced, active = hit call of the paper (significant change in both replicates, either direction)
Method in brief: as §2

[9] = tested on: Klebsiella aerogenes DSM 30053; assay: as above
Method in brief: as §2

Escherichia coli IAI1 [10] = assay: fold change of Cadaverine concentration vs plate DMSO controls (fold change (ratio)); higher = more amine produced, active = hit call of the paper (significant change in both replicates, either direction)
Method in brief: as §2

[11] = tested on: Klebsiella aerogenes DSM 30053; assay: as above
Method in brief: as §2

[12] = tested on: Ruminococcus gnavus DSM 108212; assay: fold change of 2-Phenylethylamine concentration vs plate DMSO controls (fold change (ratio)); higher = more amine produced, active = hit call of the paper (significant change in both replicates, either direction)
Method in brief: as §2

Compound	growth [1]	growth (Escherichia coli IAI1 [2])	growth [3]	growth [4]	fold change of Histamine concentration [5]	fold change of Tryptamine concentration [6]	fold change of Tryptamine concentration [7]	fold change of Putrescine concentration (Escherichia coli IAI1 [8])	fold change of Putrescine concentration [9]	fold change of Cadaverine concentration (Escherichia coli IAI1 [10])	fold change of Cadaverine concentration [11]	fold change of 2-Phenylethylamine concentration [12]
O=c1[nH]c(=O)n(C2CCCO2)cc1F (configuration not stated) [Tegafur] (20 µM)	1.08	0.975	1.01	0.933	0.969 (inactive)	1.01 (inactive)	1.06 (inactive)	1.25 (inactive)	1 (inactive)	0.967 (inactive)	1.01 (inactive)	1.03 (inactive)
COc1cc2nc(N(C)CCCNC(=O)C3CCCO3)nc(N)c2cc1OC (configuration not stated) [Alfuzosin hydrochloride] (20 µM)	0.976	1.01	1.01	1.31	0.953 (inactive)	1 (inactive)	1.04 (inactive)	0.976 (inactive)	0.99 (inactive)	1.01 (inactive)	1.04 (inactive)	1.04 (inactive)
CC1(C)O[C@@H]2[C@@H](CO[C@@]3(COS(N)(=O)=O)OC(C)(C)O[C@@H]23)O1 [Topiramate] (20 µM)	0.915	0.972	0.997	1.06	1 (inactive)	0.998 (inactive)	0.947 (inactive)	1.01 (inactive)	0.98 (inactive)	1.01 (inactive)	0.989 (inactive)	0.951 (inactive)
O=C(c1ccccc1)c1ccc2n1CCC2C(=O)O (configuration not stated) [Ketorolac tromethamine] (20 µM)	0.909	1.04	0.976	0.993	1.04 (inactive)	1.08 (inactive)	1.03 (inactive)	1.15 (inactive)	1.03 (inactive)	1.07 (inactive)	0.995 (inactive)	0.994 (inactive)
Cn1c(=O)c2c(ncn2CC(=O)O)n(C)c1=O [Acefylline] (20 µM)	0.895	0.94	1.02	1.06	0.964 (inactive)	0.971 (inactive)	0.936 (inactive)	0.93 (inactive)	0.995 (inactive)	1.01 (inactive)	0.999 (inactive)	0.886 (inactive)
C[C@@H](c1ncncc1F)[C@](O)(Cn1cncn1)c1ccc(F)cc1F [Voriconazole] (20 µM)	0.883	0.997	1.02	0.932	0.988 (inactive)	1.07 (inactive)	1.01 (inactive)	1.02 (inactive)	0.999 (inactive)	0.988 (inactive)	1 (inactive)	0.991 (inactive)
C[N+](C)(C)CCOC(N)=O [Carbachol chloride] (20 µM)	0.948	1	0.997	1.09	1.01 (inactive)	1.07 (inactive)	1.09 (inactive)	0.986 (inactive)	0.983 (inactive)	0.957 (inactive)	1.01 (inactive)	1.11 (inactive)
C=CC[C@@H]1/C=C(\C)C[C@H](C)C[C@H](OC)[C@H]2O[C@@](O)(C(=O)C(=O)N3CCCC[C@H]3C(=O)O[C@H](/C(C)=C/[C@@H]3CC[C@@H](O)[C@H](OC)C3)[C@H](C)[C@@H](O)CC1=O)[C@H](C)C[C@@H]2OC [Tacrolimus Monohydrate] (20 µM)	0.867	1.04	1.02	1.02	1.02 (inactive)	1.02 (inactive)	1.01 (inactive)	1.05 (inactive)	1.02 (inactive)	1.01 (inactive)	1.01 (inactive)	1.02 (inactive)
CC(C)(CO)[C@@H](O)C(=O)NCCCO [(D)-Panthenol] (20 µM)	0.885	0.982	1.05	1.15	1.02 (inactive)	0.993 (inactive)	0.956 (inactive)	0.964 (inactive)	1.01 (inactive)	1 (inactive)	0.996 (inactive)	0.999 (inactive)
CNCCCC12CCC(c3ccccc31)c1ccccc12 [Maprotiline hydrochloride] (20 µM)	1.03	1.01	0.999	1.09	0.982 (inactive)	0.973 (inactive)	0.913 (inactive)	1.02 (inactive)	1.01 (inactive)	1.03 (inactive)	1.01 (inactive)	0.884 (inactive)
Cc1ccc2c(Cl)cc(Cl)c(O)c2n1 [Chlorquinaldol] (20 µM)	0.726	0.915	0.929	0.448	1.12 (inactive)	0.518 (active)	0.33 (active)	1.17 (inactive)	1.03 (inactive)	1.32 (inactive)	0.978 (inactive)	0.332 (inactive)
